A short description of experiment [1]: qHTS assay to identify small molecule antagonists of the estrogen receptor alpha (ER-alpha) signaling pathway using the BG1 cell line in the presence of 0.1 nM 17-beta-estradiol - cell viability counter screen (AID 1259241). Further: nearly all actives have a fitted effect of over 40% in size. Further: potency means the concentration at half of the fitted maximal effect. On activity change, negative = cytotoxicity: on the % scale 0 is the no-effect control and ±100 the full control effect. The method in brief: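 VM7Luc4E2 cells (endogenous ER-alpha, 4×ERE-luciferase), hormone-starved 5 days in charcoal-stripped FBS, were treated with compounds plus 0.1 nM 17beta-estradiol for 22 hr at 37C; viability read in same wells as CellTiter-Fluor live-cell protease fluorescence.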
A general note: qHTS replaces the single test concentration by a dilution series.

In experiment [2] the target is Estrogen receptor (Homo sapiens) (UniProt P03372). Put plainly: qHTS assay to identify small molecule antagonists of the estrogen receptor alpha (ER-alpha) signaling pathway using the BG1 cell line in the presence of 0.1 nM 17-beta-estradiol (AID 1259244). Further: nearly all actives have a fitted effect of over 50% in size. Further: potency means the concentration at half of the fitted maximal effect. The method in brief: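 Estradiol at 0.1 nM (final) stimulates the endogenous ER-alpha of VM7Luc4E2 cells carrying an ERE-driven luciferase; compounds are co-incubated 22 h at 37C and luciferase output quantified by luminescence.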
Chain of Estrogen receptor (Homo sapiens) (P03372 whole entry, looked up): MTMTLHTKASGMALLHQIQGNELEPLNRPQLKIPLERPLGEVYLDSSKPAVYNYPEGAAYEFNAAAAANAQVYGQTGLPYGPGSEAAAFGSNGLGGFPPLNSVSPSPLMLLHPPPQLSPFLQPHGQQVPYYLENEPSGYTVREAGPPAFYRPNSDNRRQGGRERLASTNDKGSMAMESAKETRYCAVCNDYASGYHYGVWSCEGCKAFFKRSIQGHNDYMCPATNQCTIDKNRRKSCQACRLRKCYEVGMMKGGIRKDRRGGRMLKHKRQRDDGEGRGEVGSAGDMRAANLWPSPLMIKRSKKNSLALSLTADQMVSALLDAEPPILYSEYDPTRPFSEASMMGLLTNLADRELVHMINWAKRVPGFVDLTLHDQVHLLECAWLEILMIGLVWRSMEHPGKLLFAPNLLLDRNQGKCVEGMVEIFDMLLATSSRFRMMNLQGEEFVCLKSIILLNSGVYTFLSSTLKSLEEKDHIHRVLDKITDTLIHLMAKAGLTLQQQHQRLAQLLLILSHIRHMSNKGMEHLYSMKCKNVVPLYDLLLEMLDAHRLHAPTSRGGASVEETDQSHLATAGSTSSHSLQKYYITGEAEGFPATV

Experiment [3] is described as follows: qHTS assay to identify small molecule HDAC inhibitors (AID 1259364). Further: potency means the concentration at half of the fitted maximal effect.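 Further: wild-type HCT-116 cells with endogenous class I/II HDAC activity; nearly all actives have a fitted effect of over 45% in size.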 In short, it runs like this:
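Read-out: luminescence of HDAC-Glo I/II reagent, 30 min RT, reflecting class I/II deacetylase activity in whole HCT-116 cells pre-exposed 2 h to DMSO-dissolved compounds.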

Experiment [4] is described as follows: qHTS assay to identify small molecule antagonists of the sonic hedgehog signaling (Shh) pathway - cell viability counter screen (AID 1259367). Further: nearly all actives have a fitted effect of over 55% in size. Further: potency means the concentration at half of the fitted maximal effect. In short, it runs like this: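 Cells: 3T3 Gli1-Luc, 2,000/well, 4 hr pre-incubation. Compounds in DMSO, then conditioned medium. Incubation 24 hr, 37C, 5% CO2. CellTiter-Fluor at 23 hr, 1 hr, fluorescence.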
Experiment [5] is described as follows: qHTS assay to identify small molecule agonists of the sonic hedgehog signaling (Shh) pathway (AID 1259368; calls by dose curve; further: series mostly up to about 92 µM; on the % scale 0 is the no-effect control and ±100 the full control effect; nearly all actives have a fitted effect of over 15% in size). The method in brief: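 A Gli1 transcriptional response element controlled firefly luciferase in 3T3Gli1-Luc cells. Compounds and a positive control were added 4 hr after plating, and cells were incubated a further 24 hr at 37 C before luminescence detection.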

A short description of experiment [6]: qHTS assay to identify small molecule antagonists of the sonic hedgehog signaling (Shh) pathway (AID 1259369; calls by dose curve; further: nearly all actives have a fitted effect of over 45% in size; further: potency means the concentration at half of the fitted maximal effect). In short, it runs like this: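 For antagonist detection, the reporter line received test compounds together with conditioned medium, incubated 24hr at 37 C, 5% CO2, then luminescence was recorded following 30min room-temperature luciferase reagent incubation.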

The nature of experiment [7]: qHTS assay to identify small molecule antagonists of the estrogen receptor beta (ER-beta) signaling pathway - cell viability counter screen (AID 1259382). Further: nearly all actives have a fitted effect of over 55% in size. Further: potency means the concentration at half of the fitted maximal effect. The method in brief:
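In this multiplexed counter screen, cells were seeded at 2,000 per well in medium with 2% charcoal-stripped FBS and incubated 6 hr before compound and 1nM final E2 were added. Sixteen hours later, ATP-based luminescence reported viability.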

Experiment [8] addresses Estrogen receptor (Homo sapiens) (UniProt P03372). Briefly: qHTS assay to identify small molecule agonists of the estrogen receptor alpha (ER-alpha) signaling pathway in the presence of an antagonist (AID 1259383; calls by dose curve; further: top concentration of the series differs between compounds; on the % scale 0 is the no-effect control and ±100 the full control effect; nearly all actives have a fitted effect of over 15% in size). The method in brief:
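Stably transfected VM7Luc4E2 reporter cells, kept 5 days in charcoal-stripped serum, received ICI-182,780 at 10.0nM final before compound addition. Following 22hr incubation at 37C and 5% CO2, luciferase signal was read by luminescence.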

Experiment [9] can be described thus: qHTS assay to identify small molecule agonists or antagonists of the thyroid stimulating hormone receptor (TSHR) signaling pathway - wild type cell line counter screen (AID 1259384; calls by dose curve; further: on the % scale 0 is the no-effect control and ±100 the full control effect). In short, it runs like this: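 Counter screen in untransfected Hek293: compounds (15-point titration, triplicate) plus phosphodiesterase inhibitor Ro20-1724 added after 18 h plating; 30 min RT. Intracellular cAMP via competitive d2/cryptate immunoassay, 1 h incubation.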

Experiment [10] is described as follows: qHTS assay to identify small molecule agonists of the sonic hedgehog signaling (Shh) pathway - cell viability counter screen (AID 1259366). Further: potency means the concentration at half of the fitted maximal effect; nearly all actives have a fitted effect of over 50% in size. The method in brief: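 NIH/3T3-derived 3T3 Gli1-Luc cells (stable Gli1-responsive firefly luciferase reporter) were seeded, rested 4 hr at 37 C/5% CO2, then exposed to compounds in DMSO for 24 hr; viability was read by CellTiter-Fluor fluorescence in the same wells.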

The target of experiment [11] is Estrogen receptor beta (Homo sapiens) (UniProt Q92731). Put plainly: qHTS assay to identify small molecule antagonists of the estrogen receptor beta (ER-beta) signaling pathway (AID 1259378; active means well fitted inhibition curve with a large enough effect in the signal ratio in the repeat runs, not every such curve was filed as active; the % refers to the signal ratio; further: potency means the concentration at half of the fitted maximal effect). The method in brief:
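Antagonist mode: compounds added to beta-lactamase reporter HEK293T ER-beta-UAS cells stimulated with E2 (1nM final), 16 hr at 37C. LiveBLAzer B/G FRET substrate, 2 hours room temperature, fluorescence read-out.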

Experiment [12] can be described thus: qHTS assay to identify small molecule agonists of the estrogen receptor beta (ER-beta) signaling pathway - cell viability counter screen (AID 1259380). Further: nearly all actives have a fitted effect of over 30% in size. Further: potency means the concentration at half of the fitted maximal effect. The method in brief:
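CellTiter-Glo read, 30 min RT, same wells as bla assay; cells ER-beta-UAS-bla HEK293T; 16 hr compound, 37C; medium 2% charcoal-stripped FBS.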

The nature of experiment [13]: qHTS assay to identify small molecule HDAC inhibitors - cell viability counter screen (AID 1259365). Further: nearly all actives have a fitted effect of over 50% in size. Further: potency means the concentration at half of the fitted maximal effect. The method in brief: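 Wild-type HCT-116 cells were seeded at 1,500 per well, incubated overnight at 37 C, then exposed to compounds in DMSO for 2hr. Viability was read by CellTiter-Glo luminescence after 30min at room temperature.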
The target in experiment [14] is Estrogen receptor beta (Homo sapiens) (UniProt Q92731). Put plainly: qHTS assay to identify small molecule agonists of the estrogen receptor beta (ER-beta) signaling pathway (AID 1259377; active means well fitted activation curve with a large enough effect in the signal ratio in the repeat runs, not every such curve was filed as active; the % refers to the signal ratio; further: on the % scale 0 is the no-effect control and ±100 the full control effect). In short, it runs like this: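 ER-beta-UAS-bla HEK293T (GripTite) cells carrying a UAS-driven beta-lactamase reporter, in medium with 2% charcoal-stripped FBS, were exposed to compounds for 16 hr at 37C; LiveBLAzer B/G FRET substrate was then added and fluorescence read after 2 hours at room temperature.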
Chain of Estrogen receptor beta (Homo sapiens) (Q92731 whole entry, looked up): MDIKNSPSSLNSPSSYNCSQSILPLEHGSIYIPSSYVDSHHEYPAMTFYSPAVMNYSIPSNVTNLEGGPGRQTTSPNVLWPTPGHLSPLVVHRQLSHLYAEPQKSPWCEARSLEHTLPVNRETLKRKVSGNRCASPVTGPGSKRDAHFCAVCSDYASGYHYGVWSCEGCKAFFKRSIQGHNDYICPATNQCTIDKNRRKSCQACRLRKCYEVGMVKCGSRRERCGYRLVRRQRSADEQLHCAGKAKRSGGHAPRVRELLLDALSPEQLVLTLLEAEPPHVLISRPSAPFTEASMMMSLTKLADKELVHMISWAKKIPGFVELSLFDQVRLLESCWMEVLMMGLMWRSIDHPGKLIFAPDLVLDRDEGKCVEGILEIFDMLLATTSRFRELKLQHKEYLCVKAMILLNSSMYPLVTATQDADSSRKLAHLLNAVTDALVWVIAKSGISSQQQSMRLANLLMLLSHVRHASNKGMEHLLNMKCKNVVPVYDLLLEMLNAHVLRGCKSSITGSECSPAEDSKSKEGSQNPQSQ

A short description of experiment [15]: qHTS assay to identify small molecule agonists of the androgen receptor (AR) signaling pathway in the presence of an antagonist - cell viability counter screen (AID 1259379). Further: nearly all actives have a fitted effect of over 25% in size. Further: potency means the concentration at half of the fitted maximal effect. The method in brief:
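Seed MDA-kb2 at 3,000 cells/well; incubate 5 hr, 37C, 0% CO2. Add nilutamide to 3.0uM final, then pin compounds at 15 concentrations. Incubate 16 hr. Add CellTiter-Fluor at 15 hr, read fluorescence after 1 hr.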

Experiment [16] is described as follows: qHTS assay to identify small molecule phospholipidosis (PLD) inducers (AID 1259344; active means well fitted curve in the direction sought with a large enough effect; an effect the other way counts as inactive or inconclusive; further: on the % scale 0 is the no-effect control and ±100 the full control effect). In short, it runs like this:
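Phospholipidosis is scored by imaging LipidTOX-stained pits in HepG2 cells exposed to compound for 24 h at 37 C; pit counts and integrated intensities per well and per cell serve as outputs.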

For experiment [17], the target named is Thyrotropin receptor (Homo sapiens) (UniProt P16473). Put plainly: qHTS assay to identify small molecule antagonists of the thyroid stimulating hormone receptor (TSHR) signaling pathway (AID 1259385; calls by dose curve; further: nearly all actives have a fitted effect of over 20% in size; further: potency means the concentration at half of the fitted maximal effect). In short, it runs like this:
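Antagonist mode: compound-treated TSHR-expressing HEK293 cells were stimulated with 1.5 ng/mL TSH (final) in presence of Ro20-1724 for 30 min at RT. HTRF cAMP detection after 1 h; each compound tested at 15 concentrations, triplicate.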

Experiment [18] has as its target Androgen receptor (Homo sapiens) (UniProt P10275). Briefly: qHTS assay to identify small molecule antagonists of the androgen receptor (AR) signaling pathway using the MDA cell line in the presence of 0.5 nM R1881 (AID 1259243). Further: potency means the concentration at half of the fitted maximal effect; nearly all actives have a fitted effect of over 50% in size. In short, it runs like this:
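Reporter cells cultured without CO2 receive test chemicals, then 0.5 nM R1881 final; after 16 hr at 37C, ONE-Glo is added and light output recorded.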

For experiment [19] the target is unchanged. Put plainly: qHTS assay to identify small molecule agonists of the androgen receptor (AR) signaling pathway in the presence of an antagonist (AID 1259381; calls by dose curve; further: on the % scale 0 is the no-effect control and ±100 the full control effect; nearly all actives have a fitted effect of over 15% in size). The method in brief:
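Test compounds at 15 concentrations were incubated for 16hr with MDA-kb2 reporter cells in presence of 3.0uM nilutamide (final). Signal: ONE-Glo luciferase luminescence.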

Where “and” joins values, the source holds several entries; their conditions need not be identical. Equal values may be shown once. A number with no mark means an inactive call. Results filed as inconclusive are left out. Calls of active or inactive are those of the source. Unless noted, the call rests on the fitted dose curve; in most records, active means well fitted curve in the direction sought with a large enough effect in the repeat runs; inconclusive means weak or mixed curves; inactive means no such curve, though single readings can be large; an effect the other way counts as inactive or inconclusive.

We go through nine compounds from PubChem BioAssay (Tox21).

Chain of Thyrotropin receptor (Homo sapiens) (P16473 whole entry, looked up): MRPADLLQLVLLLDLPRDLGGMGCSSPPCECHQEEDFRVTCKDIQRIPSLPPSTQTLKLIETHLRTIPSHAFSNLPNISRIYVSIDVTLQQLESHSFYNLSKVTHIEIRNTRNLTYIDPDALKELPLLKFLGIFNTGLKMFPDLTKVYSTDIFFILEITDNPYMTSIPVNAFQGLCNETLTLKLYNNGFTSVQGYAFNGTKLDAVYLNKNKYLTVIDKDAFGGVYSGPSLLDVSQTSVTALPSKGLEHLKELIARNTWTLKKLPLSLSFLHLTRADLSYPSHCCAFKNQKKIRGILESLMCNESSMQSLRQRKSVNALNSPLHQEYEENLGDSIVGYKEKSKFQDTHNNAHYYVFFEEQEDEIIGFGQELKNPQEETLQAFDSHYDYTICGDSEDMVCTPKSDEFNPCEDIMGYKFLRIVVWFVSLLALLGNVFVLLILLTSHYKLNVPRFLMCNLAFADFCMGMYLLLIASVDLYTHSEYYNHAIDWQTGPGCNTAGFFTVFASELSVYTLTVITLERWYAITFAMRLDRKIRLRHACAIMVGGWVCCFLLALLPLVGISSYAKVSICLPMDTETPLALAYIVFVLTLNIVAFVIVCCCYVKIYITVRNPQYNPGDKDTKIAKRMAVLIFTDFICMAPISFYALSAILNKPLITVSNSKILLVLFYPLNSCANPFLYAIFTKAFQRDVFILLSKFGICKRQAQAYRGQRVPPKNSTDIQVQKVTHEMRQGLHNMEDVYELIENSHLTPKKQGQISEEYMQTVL
Chain of Androgen receptor (Homo sapiens) (P10275 whole entry, looked up): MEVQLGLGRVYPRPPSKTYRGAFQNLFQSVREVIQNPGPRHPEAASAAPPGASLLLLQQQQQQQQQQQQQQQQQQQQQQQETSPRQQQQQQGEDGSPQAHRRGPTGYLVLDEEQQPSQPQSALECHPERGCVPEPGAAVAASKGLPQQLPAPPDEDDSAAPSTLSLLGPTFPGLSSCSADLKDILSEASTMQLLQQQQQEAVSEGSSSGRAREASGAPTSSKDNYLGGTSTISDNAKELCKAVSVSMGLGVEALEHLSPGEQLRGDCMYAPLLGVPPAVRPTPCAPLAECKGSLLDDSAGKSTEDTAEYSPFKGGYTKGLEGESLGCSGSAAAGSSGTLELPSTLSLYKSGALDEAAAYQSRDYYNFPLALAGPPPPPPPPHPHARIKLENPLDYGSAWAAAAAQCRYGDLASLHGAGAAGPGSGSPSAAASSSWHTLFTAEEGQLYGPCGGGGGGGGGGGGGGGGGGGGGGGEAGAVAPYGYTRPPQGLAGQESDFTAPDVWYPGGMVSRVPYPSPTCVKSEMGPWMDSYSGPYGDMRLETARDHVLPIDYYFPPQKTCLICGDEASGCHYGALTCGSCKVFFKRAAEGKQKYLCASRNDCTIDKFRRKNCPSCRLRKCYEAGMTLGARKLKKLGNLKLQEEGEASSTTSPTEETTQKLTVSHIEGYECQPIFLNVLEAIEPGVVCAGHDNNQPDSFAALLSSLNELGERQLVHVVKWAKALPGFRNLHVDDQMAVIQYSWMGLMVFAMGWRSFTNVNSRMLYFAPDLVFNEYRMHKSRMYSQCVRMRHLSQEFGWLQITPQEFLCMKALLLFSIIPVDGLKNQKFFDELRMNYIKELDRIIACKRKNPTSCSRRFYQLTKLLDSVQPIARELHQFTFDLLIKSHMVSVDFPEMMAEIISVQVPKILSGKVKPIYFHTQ

Regarding `BrC(Br)C(Br)(Br)Br`, the Potency result in experiment [1], in experiment [2], in [3], in [4], in [5] and in [7] was “inactive” throughout. The Potency entry in experiment [8] was “inactive”. Besides, the Potency in [6] was 61.5 µM (active). The compound was called inactive in experiment [9].

`CC(C)CC(C)Nc1ccc(Nc2ccccc2)cc1` (centres undefined): the Potency in experiment [1] is 53.5 µM (active); in [10], 26.8 µM (active); in experiment [4], 16.9 µM (active); in experiment [6], 12 µM (active); in [11], 30.1 µM (active); in experiment [12], 67.4 µM (active). The Potency result in [3], in experiment [5] and in experiment [8] was “inactive” each time.

Take `CC(C)C1CCC(Cc2ccc(Cl)cc2)C1(O)Cn1cncn1` (centres undefined): the Potency result in experiment [1], in experiment [3], in [13], in [5], in experiment [14] and in [8] was “inactive” in each case. Moreover, the Potency in [2] is 48.1 µM (active); in experiment [10] it was 48.1 µM (active); in experiment [4] it was 53.9 µM (active); in experiment [11] it was 24.1 µM (active); in experiment [15], 67.9 µM (active); in experiment [12], 67.9 µM (active). The Potency in experiment [7] is 67.9 µM (active). Further, the result in experiment [9] was inactive.

Consider `COC12CC[C@@]3(C[C@@H]1C(C)(O)C(C)(C)C)[C@H]1Cc4ccc(O)c5c4[C@@]3(CCN1CC1CC1)[C@H]2O5` (some centres undefined), for which the Potency in experiment [1] was 60.7 µM (active); in experiment [2], 24.2 µM (active); in [10], 24.2 µM (active); in [4], 17.1 µM (active); in experiment [6], 4.82 µM (active); in [15] it was 60.7 µM (active). The Potency in experiment [12] is 27.1 µM (active); in experiment [7], 54.1 µM (active). In addition, the Potency result in experiment [16], in experiment [3], in [5], in [8] and in experiment [17] was “inactive” in each case. Further, the outcome in experiment [9] was inactive.

`Clc1ccc(C(c2ccccc2Cl)C(Cl)(Cl)Cl)cc1` (centres undefined): the Potency entry in experiment [1], in experiment [2], in [3], in experiment [13], in experiment [4] and in experiment [5] was “inactive” each time. The Potency entry in experiment [6], in experiment [14], in experiment [15] and in experiment [7] was “inactive” throughout. Besides, the Potency in experiment [11] is 6.15 µM (active) and 8.02 µM (active); in experiment [12], 48.9 µM (active).

For the compound `C[CH2][Hg][N]1C(=O)C2C(C1=O)C1(Cl)C(Cl)=C(Cl)C2(Cl)C1(Cl)Cl` (centres undefined), the Potency was 13 µM (active) in [1]; 7.3 µM (active) in [18]; 7.3 µM (active) in [10]; 14.6 µM (active) in experiment [6]; 13 µM (active) in [15]; 9.2 µM (active) in [12]. Besides, the Potency in experiment [7] was 11.6 µM (active); in [17], 14.6 µM (active). Also, in experiment [13], the activity change, negative = cytotoxicity is -3.87% [at 19 µM]. Moreover, the activity change in experiment [5] is -11.5% [at 18.9 µM, active compounds read high]. Moreover, in [19], the activation is -7.84% [at 19 µM]. Also, the cAMP activity change in [9] was 11% [at 18.9 µM].

As to `[Cl][Sb]([Cl])[Cl]`, the values for the Potency in experiment [1] and in [15] were 27.3 µM (active) and 24.3 µM (active), respectively. Besides, the Potency result in [3], in experiment [13], in experiment [5], in experiment [14], in [12] and in [7] was “inactive” throughout. Besides, the Potency entry in experiment [17] was “inactive”. In addition, the compound was called inactive in experiment [9].

Regarding `CC(=O)[O-].CC(=O)[O-].[Hg+2]`, the Potency in experiment [1] was 17.2 µM (active); in experiment [3] it was 19.3 µM (active); in experiment [13], 61.1 µM (active); in experiment [10] it was 2.17 µM (active); in experiment [4] it was 4.33 µM (active); in [6] it was 0.686 µM (active). Also, the Potency was 10.9 µM (active) in [15], 3.06 µM (active) in experiment [12] and 6.11 µM (active) in [7]. In [5], the Potency result was “inactive”.

In the case of `CN(C)C(=S)S`, the Potency is 43.3 µM (active) in [1]; 12.4 µM (active) and 6.07 µM (active) and 4.86 µM (active) in experiment [10]; 7 µM (active) and 4.82 µM (active) and 54.5 µM (active) in [4]; 4.95 µM (active) and 962 nM (active) and 3.44 µM (active) in experiment [6]; 5.56 µM (active) and 1.21 µM (active) and 12.2 µM (active) in experiment [12]; 12.4 µM (active) in experiment [7]. Further, the Potency result in experiment [3], in experiment [5] and in experiment [15] was “inactive” throughout.
